The first test has as its target Proto-oncogene tyrosine-protein kinase Src (Homo sapiens) (UniProt P12931). As to conditions: at 10 µM.
Chain of Proto-oncogene tyrosine-protein kinase Src (Homo sapiens) (P12931 2-536 limits assumed): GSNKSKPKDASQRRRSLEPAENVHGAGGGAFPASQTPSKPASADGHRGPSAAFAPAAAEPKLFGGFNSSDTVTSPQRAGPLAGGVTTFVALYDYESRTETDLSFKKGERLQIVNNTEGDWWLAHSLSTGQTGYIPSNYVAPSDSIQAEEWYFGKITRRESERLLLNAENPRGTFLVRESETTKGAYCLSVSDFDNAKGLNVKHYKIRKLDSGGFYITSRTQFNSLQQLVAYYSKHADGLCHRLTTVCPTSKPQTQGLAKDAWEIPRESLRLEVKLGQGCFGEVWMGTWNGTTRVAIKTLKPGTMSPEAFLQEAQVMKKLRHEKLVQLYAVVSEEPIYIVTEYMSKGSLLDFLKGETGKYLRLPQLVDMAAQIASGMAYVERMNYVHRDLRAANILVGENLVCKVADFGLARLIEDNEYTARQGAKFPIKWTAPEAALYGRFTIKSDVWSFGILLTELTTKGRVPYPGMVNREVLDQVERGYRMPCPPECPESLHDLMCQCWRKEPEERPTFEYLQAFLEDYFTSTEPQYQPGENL
For the molecule `Cc1ccc(NC2=CC(=O)c3sc(C)nc3C2=O)cc1`, the residual activity is 87%.

Regarding `O=C1Nc2ccccc2/C1=C1/Nc2ccccc2/C1=N\OCCC(O)CO` (stereo not given), the residual activity is -2%.

As for `CC(C)n1cnc2/c(=N/c3cccc(Cl)c3)nc(NCCO)[nH]c21`, the residual activity stood at 7%.

As to `N#C/C(=C(\N)Sc1ccc(N)cc1)c1ccccc1C(F)(F)F`, the residual activity was determined as 91%.

On to `CC#CC(=O)Nc1cc2c(Nc3ccc(F)c(Cl)c3)ncnc2cn1`, for which the residual activity came to 92%.

For `Cn1nc2c3c(cccc31)C(=O)c1ccccc1-2`, the residual activity turned out to be 93%.

Turning to `CO[C@H]1C[C@@H]2CC[C@@H](C)[C@@](O)(O2)C(=O)C(=O)N2CCCC[C@H]2C(=O)O[C@H]([C@H](C)C[C@@H]2CC[C@@H](O)[C@H](OC)C2)CC(=O)[C@H](C)/C=C(\C)[C@@H](O)[C@@H](OC)C(=O)[C@H](C)C[C@H](C)/C=C/C=C/C=C/1C`, the residual activity came out at 95%.

As for `c1ccc2c(-c3ccncc3)c[nH]c2c1`, the residual activity was found to be 101%.

On to `Cc1cc(Nc2nc(-c3ccccc3)nc3ccccc23)n[nH]1`, for which the residual activity is -2%.

With `O=C1Nc2ccc(Br)cc2/C1=C\c1cc2c([nH]1)CCCC2`, the residual activity was found to be 99%.

As to `Cc1nc(-c2ccccc2)c(-c2ccncc2)o1`, the residual activity was found to be 81%.

As to `c1ccc(-c2n[nH]c3c2oc2ccccc23)cc1`, the residual activity worked out at 90%.

`O=C1NC(=O)c2c1c1c3ccccc3[nH]c1c1[nH]c3cc(Br)ccc3c21`: the residual activity came out at 93%.

Take `CCN(CC)C(=O)c1ccc(Nc2nc(OCC3CCCCC3)c3nc[nH]c3n2)cc1`: the residual activity is 12%.

As to `Nc1n[nH]c2nnc(-c3c(-c4ccccc4)nn4ccccc34)cc12`, the residual activity worked out at 77%.

In the case of `Cc1nc2cc3nc(-c4cccs4)cnc3cc2n1C`, the residual activity came to 86%.

As for `COc1cccc(-c2cc(=O)c3ccccc3o2)c1N`, the residual activity was 87%.

Take `Cc1cncc2cccc(S(=O)(=O)N3CCCN(C(=O)CN)C[C@H]3C)c12`: the residual activity worked out at 96%.

Take `Oc1ccc(-c2nc(-c3ccc(F)cc3)c(-c3ccncc3)[nH]2)cc1`: the residual activity amounted to 45%.

On to `Cc1cc2ncc(-c3ccccc3)nc2cc1C`, for which the residual activity was 99%.

Take `COc1cc2ncnc(Nc3ccc(NC(=O)c4ccccc4)cc3)c2cc1OC`: the residual activity stood at 95%.

As for `Cc1cccc(-c2[nH]c(C(C)(C)C)nc2-c2ccc3c(c2)OCO3)n1`, the residual activity was determined as 102%.

As to `Nc1cccc(-c2cc3c(Oc4cccc(O)c4)ncnc3[nH]2)c1`, the residual activity was -3%.

Turning to `c1ccc(-c2n[nH]cc2-c2ccnc3ccccc23)nc1`, the residual activity is 90%.

`COc1ccc(C(=O)Nc2sc3c(c2C(N)=O)CCCC3)cc1OC`: the residual activity came out at 104%.

Consider `COc1cc2ncnc(Nc3ccc(O)c(Br)c3)c2cc1OC`, for which the residual activity came to 18%.

On to `N#Cc1cnc2cnc(NCc3cccnc3)cc2c1Nc1ccc(F)c(Cl)c1`, for which the residual activity came out at 39%.

Consider `CO[C@H]1[C@@H](OC)C[C@H](C)[C@@H](OC)C2=CC(=O)C=C(NC(=O)/C(C)=C/C=C/[C@H](OC)[C@@H](OC(N)=O)/C(C)=C/[C@@H]1C)C2=O`, for which the residual activity was found to be 92%.

With `CC(=O)c1ccc(N2CCOCC2)cc1O`, the residual activity was determined as 93%.

For the molecule `Cc1ccc(S(=O)(=O)/C=C/C#N)cc1`, the residual activity is 76%.

As for `N#CCCc1ccc2c(c1)-c1[nH]c3ccc([N+](=O)[O-])cc3c1CC(=O)N2`, the residual activity turned out to be 13%.

`CC(=O)O/N=C1\C(=C2\C(=O)Nc3cc(Br)ccc32)Nc2ccccc21`: the residual activity stood at 8%.

Regarding `Nc1ccc2ncnc(NCCc3ccc(Oc4ccccc4)cc3)c2c1`, the residual activity came out at 95%.

A further test deals with Serine/threonine-protein kinase mTOR (Homo sapiens) (UniProt P42345). As to conditions: at 1 µM.
As to `Cc1ccc(NC2=CC(=O)c3sc(C)nc3C2=O)cc1`, the residual activity came to 96%.

Turning to `O=C1Nc2ccccc2/C1=C1/Nc2ccccc2/C1=N\OCCC(O)CO` (stereo not given), the residual activity was 113%.

`CC(C)n1cnc2/c(=N/c3cccc(Cl)c3)nc(NCCO)[nH]c21`: the residual activity is 114%.

With `N#C/C(=C(\N)Sc1ccc(N)cc1)c1ccccc1C(F)(F)F`, the residual activity worked out at 87%.

Consider `CC#CC(=O)Nc1cc2c(Nc3ccc(F)c(Cl)c3)ncnc2cn1`, for which the residual activity was 108%.

Take `Cn1nc2c3c(cccc31)C(=O)c1ccccc1-2`: the residual activity is 82%.

As to `CO[C@H]1C[C@@H]2CC[C@@H](C)[C@@](O)(O2)C(=O)C(=O)N2CCCC[C@H]2C(=O)O[C@H]([C@H](C)C[C@@H]2CC[C@@H](O)[C@H](OC)C2)CC(=O)[C@H](C)/C=C(\C)[C@@H](O)[C@@H](OC)C(=O)[C@H](C)C[C@H](C)/C=C/C=C/C=C/1C`, the residual activity is 57%.

As to `c1ccc2c(-c3ccncc3)c[nH]c2c1`, the residual activity came out at 109%.

Turning to `Cc1cc(Nc2nc(-c3ccccc3)nc3ccccc23)n[nH]1`, the residual activity is 109%.

`O=C1Nc2ccc(Br)cc2/C1=C\c1cc2c([nH]1)CCCC2`: the residual activity worked out at 116%.

In the case of `Cc1nc(-c2ccccc2)c(-c2ccncc2)o1`, the residual activity was determined as 109%.

For `c1ccc(-c2n[nH]c3c2oc2ccccc23)cc1`, the residual activity is 88%.

In the case of `O=C1NC(=O)c2c1c1c3ccccc3[nH]c1c1[nH]c3cc(Br)ccc3c21`, the residual activity is 117%.

In the case of `Nc1n[nH]c2nnc(-c3c(-c4ccccc4)nn4ccccc34)cc12`, the residual activity amounted to 113%.

With `Cc1nc2cc3nc(-c4cccs4)cnc3cc2n1C`, the residual activity came to 105%.

As for `COc1cccc(-c2cc(=O)c3ccccc3o2)c1N`, the residual activity was 92%.

For the molecule `Oc1ccc(-c2nc(-c3ccc(F)cc3)c(-c3ccncc3)[nH]2)cc1`, the residual activity is 98%.

With `Cc1cc2ncc(-c3ccccc3)nc2cc1C`, the residual activity stood at 93%.

In the case of `COc1cc2ncnc(Nc3ccc(NC(=O)c4ccccc4)cc3)c2cc1OC`, the residual activity was 88%.

In the case of `CN(C)CCCn1cc(C2=C(c3c[nH]c4ccccc34)C(=O)NC2=O)c2ccccc21`, the residual activity came out at 84%.

Consider `COc1ccc(C(=O)Nc2sc3c(c2C(N)=O)CCCC3)cc1OC`, for which the residual activity turned out to be 101%.

In the case of `COc1cc2ncnc(Nc3ccc(O)c(Br)c3)c2cc1OC`, the residual activity amounted to 106%.

On to `N#Cc1cnc2cnc(NCc3cccnc3)cc2c1Nc1ccc(F)c(Cl)c1`, for which the residual activity worked out at 89%.

Regarding `CO[C@H]1[C@@H](OC)C[C@H](C)[C@@H](OC)C2=CC(=O)C=C(NC(=O)/C(C)=C/C=C/[C@H](OC)[C@@H](OC(N)=O)/C(C)=C/[C@@H]1C)C2=O`, the residual activity was 95%.

Regarding `Cc1ccc(S(=O)(=O)/C=C/C#N)cc1`, the residual activity worked out at 95%.

Turning to `N#CCCc1ccc2c(c1)-c1[nH]c3ccc([N+](=O)[O-])cc3c1CC(=O)N2`, the residual activity is 116%.

On to `CC(=O)O/N=C1\C(=C2\C(=O)Nc3cc(Br)ccc32)Nc2ccccc21`, for which the residual activity came out at 96%.

Values taken from ChEMBL document CHEMBL2218924, “A broad activity screen in support of a chemogenomic map for kinase signalling research and drug discovery” (Biochem J, 2013).
